Two sequences from publication PMC7862700, “An all-to-all approach to the identification of sequence-specific readers for epigenetic DNA modifications on cytosine” can be followed below.

What all share (assay): DAPPL (digital affinity profiling via proximity ligation, sequencing); 10 mM Tris-HCl pH 7.5, 50 mM NaCl, 1 mM DTT, 4% glycerol, room temperature, 30 min; GST-TFs on glutathione beads, 16-mer random dsDNA library, 0.1% formaldehyde crosslink after washing; high values mean tight binding
In one test the target is T1, FLI1 (Homo sapiens, UniProt Q01543 1-452).
T1 sequence: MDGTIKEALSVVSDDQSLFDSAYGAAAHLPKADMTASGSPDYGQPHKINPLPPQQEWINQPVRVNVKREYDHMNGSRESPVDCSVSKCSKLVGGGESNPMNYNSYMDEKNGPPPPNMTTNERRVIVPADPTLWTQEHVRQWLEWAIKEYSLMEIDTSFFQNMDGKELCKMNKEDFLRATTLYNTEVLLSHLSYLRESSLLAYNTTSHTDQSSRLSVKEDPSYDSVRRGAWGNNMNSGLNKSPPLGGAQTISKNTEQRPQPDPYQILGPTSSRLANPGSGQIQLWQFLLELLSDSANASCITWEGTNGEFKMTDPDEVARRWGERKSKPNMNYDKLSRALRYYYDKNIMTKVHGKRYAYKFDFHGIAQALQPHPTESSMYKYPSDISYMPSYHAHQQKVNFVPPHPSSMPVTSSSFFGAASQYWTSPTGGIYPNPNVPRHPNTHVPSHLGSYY
The note with it: protein: recombinant; tags: N-terminal GST; dsDNA, one strand shown. An outline of the steps: (§1)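 Beads coated with glutathione captured GST-fused human transcription factors that had been expressed in yeast, and the factors were then given DNA barcodes and pooled with a tag-only sample. The pools were incubated with 200 nmole of a random double-stranded 16-mer DNA library in Tris/NaCl/DTT/glycerol buffer for 30 min at room temperature, washed, crosslinked with 0.1% formaldehyde and proximity-ligated with BsaI/T4 ligase at 37 °C for 1 h. PCR amplification and Illumina NextSeq500 sequencing came last. Binding signal is each hexamer's read frequency for a factor divided by its frequency for the tag-only sample.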

A further test deals with T2, ELK1 (Homo sapiens, UniProt P19419 1-428).
T2 sequence: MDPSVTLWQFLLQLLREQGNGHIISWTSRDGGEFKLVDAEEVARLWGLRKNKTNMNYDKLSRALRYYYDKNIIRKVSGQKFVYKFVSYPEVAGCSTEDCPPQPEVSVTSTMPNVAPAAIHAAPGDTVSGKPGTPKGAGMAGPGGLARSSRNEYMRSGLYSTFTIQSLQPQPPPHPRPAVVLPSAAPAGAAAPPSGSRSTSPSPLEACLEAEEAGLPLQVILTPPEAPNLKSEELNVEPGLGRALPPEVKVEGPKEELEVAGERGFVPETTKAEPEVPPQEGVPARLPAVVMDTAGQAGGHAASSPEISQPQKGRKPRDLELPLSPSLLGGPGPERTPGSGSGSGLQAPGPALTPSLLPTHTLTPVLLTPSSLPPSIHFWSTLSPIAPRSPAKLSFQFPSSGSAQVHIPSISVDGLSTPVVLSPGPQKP
The note with it: protein: recombinant; tags: N-terminal GST; dsDNA, one strand shown. An outline of the steps:
as §1

For a further test, the target named is T3, ERG (Homo sapiens, UniProt P11308 1-479).
T3 sequence: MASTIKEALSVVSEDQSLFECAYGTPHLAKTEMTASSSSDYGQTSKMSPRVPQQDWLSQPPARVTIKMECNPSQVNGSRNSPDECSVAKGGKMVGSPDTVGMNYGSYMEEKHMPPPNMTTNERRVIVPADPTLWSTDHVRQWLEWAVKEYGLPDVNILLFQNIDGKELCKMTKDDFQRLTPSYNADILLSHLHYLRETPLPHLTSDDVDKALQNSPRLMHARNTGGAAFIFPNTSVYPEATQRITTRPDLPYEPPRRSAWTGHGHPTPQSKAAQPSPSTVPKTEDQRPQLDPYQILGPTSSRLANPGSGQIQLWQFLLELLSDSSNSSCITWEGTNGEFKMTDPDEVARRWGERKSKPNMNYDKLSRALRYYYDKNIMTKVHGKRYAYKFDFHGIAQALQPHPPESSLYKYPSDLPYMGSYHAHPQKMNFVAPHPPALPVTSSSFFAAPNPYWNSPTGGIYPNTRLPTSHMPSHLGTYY
Particulars: protein: recombinant; tags: N-terminal GST; dsDNA, one strand shown. An outline of the steps:
as §1

The next test addresses ELF1 (Homo sapiens, UniProt P32519 1-619). Particulars: protein: recombinant; tags: N-terminal GST; dsDNA, one strand shown. The gist of the method:
as §1

The target in another test is T4, EHF (Homo sapiens, UniProt Q9NZC4 1-300).
T4 sequence: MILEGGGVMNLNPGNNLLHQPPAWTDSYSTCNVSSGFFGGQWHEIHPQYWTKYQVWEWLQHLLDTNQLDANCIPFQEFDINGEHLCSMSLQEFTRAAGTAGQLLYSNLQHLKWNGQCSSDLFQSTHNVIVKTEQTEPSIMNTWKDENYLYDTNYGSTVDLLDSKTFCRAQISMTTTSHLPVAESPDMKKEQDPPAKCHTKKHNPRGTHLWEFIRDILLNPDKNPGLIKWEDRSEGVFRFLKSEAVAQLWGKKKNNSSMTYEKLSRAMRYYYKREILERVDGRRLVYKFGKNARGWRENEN
The note with it: protein: recombinant; tags: N-terminal GST; dsDNA, one strand shown. The gist of the method:
as §1

For the next test, the target named is SPI1 (Homo sapiens, UniProt P17947 1-270). Particulars: protein: recombinant; tags: N-terminal GST; dsDNA, one strand shown. An outline of the steps:
as §1

In the next test the target is SPIB (Homo sapiens, UniProt Q01892 1-262). Particulars: protein: recombinant; tags: N-terminal GST; dsDNA, one strand shown. An outline of the steps: as §1
In the next test the target is T5, ELK3 (Homo sapiens, UniProt P41970 1-407).
T5 sequence: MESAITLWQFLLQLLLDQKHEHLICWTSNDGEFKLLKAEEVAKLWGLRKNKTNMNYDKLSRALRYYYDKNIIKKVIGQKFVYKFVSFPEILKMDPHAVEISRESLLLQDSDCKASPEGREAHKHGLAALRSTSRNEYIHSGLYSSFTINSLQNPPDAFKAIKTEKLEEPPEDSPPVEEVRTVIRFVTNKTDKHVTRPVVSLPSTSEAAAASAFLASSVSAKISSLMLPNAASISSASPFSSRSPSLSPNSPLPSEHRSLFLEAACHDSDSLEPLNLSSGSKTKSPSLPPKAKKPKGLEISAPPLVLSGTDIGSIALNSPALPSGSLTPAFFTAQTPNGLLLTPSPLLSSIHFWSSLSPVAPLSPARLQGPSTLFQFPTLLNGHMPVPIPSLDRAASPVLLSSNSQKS
Particulars: protein: recombinant; tags: N-terminal GST; dsDNA, one strand shown. The gist of the method: as §1

The next test concerns the target T6, FEV (Homo sapiens, UniProt Q99581 1-238).
T6 sequence: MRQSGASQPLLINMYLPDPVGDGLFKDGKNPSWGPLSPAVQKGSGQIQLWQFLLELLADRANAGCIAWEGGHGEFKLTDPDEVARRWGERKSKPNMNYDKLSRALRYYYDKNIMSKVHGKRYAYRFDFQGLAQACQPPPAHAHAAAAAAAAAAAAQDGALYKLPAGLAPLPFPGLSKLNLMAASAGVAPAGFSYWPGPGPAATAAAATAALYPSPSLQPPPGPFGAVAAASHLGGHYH
Particulars: protein: recombinant; tags: N-terminal GST; dsDNA, one strand shown. The gist of the method:
as §1

The target of another test is ETV5 (Homo sapiens, UniProt P41161 1-510). Particulars: protein: recombinant; tags: N-terminal GST; dsDNA, one strand shown. An outline of the steps: as §1
For the next test, the target named is HSF1 (Homo sapiens, UniProt Q00613 1-529). Particulars: protein: recombinant; tags: N-terminal GST; chain copies: 3; dsDNA, one strand shown. An outline of the steps:
as §1

In another test the target is T7, SPIC (Homo sapiens, UniProt Q8N5J4 1-248).
T7 sequence: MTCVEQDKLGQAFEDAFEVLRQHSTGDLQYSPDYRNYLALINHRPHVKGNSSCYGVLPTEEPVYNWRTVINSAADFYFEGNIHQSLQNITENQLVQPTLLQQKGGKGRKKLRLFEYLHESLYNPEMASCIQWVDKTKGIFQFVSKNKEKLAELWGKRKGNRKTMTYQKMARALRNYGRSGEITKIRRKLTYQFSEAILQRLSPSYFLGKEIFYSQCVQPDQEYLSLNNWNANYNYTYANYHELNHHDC
Particulars: protein: recombinant; tags: N-terminal GST; dsDNA, one strand shown. An outline of the steps:
as §1

The target in the next test is ELF4 (Homo sapiens, UniProt Q99607 1-663). The note with it: protein: recombinant; tags: N-terminal GST; dsDNA, one strand shown. An outline of the steps:
as §1

Another test has as its target T8, ETV2 (Homo sapiens, UniProt O00321 1-342).
T8 sequence: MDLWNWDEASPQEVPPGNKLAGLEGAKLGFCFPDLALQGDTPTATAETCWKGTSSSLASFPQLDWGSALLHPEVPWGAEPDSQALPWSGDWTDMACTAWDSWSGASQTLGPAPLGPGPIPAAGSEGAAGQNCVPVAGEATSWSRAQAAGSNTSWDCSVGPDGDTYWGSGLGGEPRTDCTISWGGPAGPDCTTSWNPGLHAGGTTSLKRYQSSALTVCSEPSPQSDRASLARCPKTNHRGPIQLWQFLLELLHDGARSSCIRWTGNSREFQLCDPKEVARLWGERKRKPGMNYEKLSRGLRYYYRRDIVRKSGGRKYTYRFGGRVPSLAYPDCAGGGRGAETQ
The note with it: protein: recombinant; tags: N-terminal GST; dsDNA, one strand shown. An outline of the steps:
as §1

In another test the target is CRX (Homo sapiens, UniProt O43186 1-299). The note with it: protein: recombinant; tags: N-terminal GST; dsDNA, one strand shown. The gist of the method: as §1
In a further test the target is ETV1 (Homo sapiens, UniProt P50549 1-477). The note with it: protein: recombinant; tags: N-terminal GST; dsDNA, one strand shown. An outline of the steps: as §1
In a further test the target is T9, GABPA (Homo sapiens, UniProt Q06546 1-454).
T9 sequence: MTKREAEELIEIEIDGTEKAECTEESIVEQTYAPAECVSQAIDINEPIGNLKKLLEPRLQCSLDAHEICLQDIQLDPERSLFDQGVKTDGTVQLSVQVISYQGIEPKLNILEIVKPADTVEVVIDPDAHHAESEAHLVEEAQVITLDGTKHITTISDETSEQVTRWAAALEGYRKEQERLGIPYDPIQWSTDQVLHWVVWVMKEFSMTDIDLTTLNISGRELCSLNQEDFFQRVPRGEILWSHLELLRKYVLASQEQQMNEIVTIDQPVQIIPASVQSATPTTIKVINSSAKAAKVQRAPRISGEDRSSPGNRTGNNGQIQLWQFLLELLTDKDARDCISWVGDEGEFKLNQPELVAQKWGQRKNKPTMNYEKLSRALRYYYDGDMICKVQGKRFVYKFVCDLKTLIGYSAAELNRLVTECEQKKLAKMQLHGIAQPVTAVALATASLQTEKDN
Particulars: protein: recombinant; tags: N-terminal GST; dsDNA, one strand shown. The gist of the method: as §1

For a further test, the target named is T10, ELF3 (Homo sapiens, UniProt P78545 1-371).
T10 sequence: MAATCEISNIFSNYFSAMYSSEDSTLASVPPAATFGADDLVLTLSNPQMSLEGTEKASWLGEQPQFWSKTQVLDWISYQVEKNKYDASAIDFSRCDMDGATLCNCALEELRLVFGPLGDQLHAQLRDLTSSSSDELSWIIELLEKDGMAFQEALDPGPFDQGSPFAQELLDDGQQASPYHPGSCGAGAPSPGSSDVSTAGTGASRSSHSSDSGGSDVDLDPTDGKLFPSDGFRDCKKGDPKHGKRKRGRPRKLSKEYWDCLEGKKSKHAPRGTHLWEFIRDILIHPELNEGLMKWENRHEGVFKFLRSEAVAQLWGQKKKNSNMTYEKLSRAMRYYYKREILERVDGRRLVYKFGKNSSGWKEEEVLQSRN
Particulars: protein: recombinant; tags: N-terminal GST; dsDNA, one strand shown. The gist of the method:
as §1

ETV1, sequence (P50549 whole entry): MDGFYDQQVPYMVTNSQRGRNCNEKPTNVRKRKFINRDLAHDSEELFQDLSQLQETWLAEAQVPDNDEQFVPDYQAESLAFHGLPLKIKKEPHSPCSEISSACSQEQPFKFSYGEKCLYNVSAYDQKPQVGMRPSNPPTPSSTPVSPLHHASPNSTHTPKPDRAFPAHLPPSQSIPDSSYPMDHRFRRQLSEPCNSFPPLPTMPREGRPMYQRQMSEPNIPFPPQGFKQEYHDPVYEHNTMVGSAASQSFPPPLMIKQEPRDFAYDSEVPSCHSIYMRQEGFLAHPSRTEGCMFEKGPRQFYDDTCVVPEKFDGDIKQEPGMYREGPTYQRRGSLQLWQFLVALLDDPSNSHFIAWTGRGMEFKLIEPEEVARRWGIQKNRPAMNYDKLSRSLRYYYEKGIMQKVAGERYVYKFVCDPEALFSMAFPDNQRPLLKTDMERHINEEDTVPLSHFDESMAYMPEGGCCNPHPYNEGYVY
ETV5, sequence (P41161 whole entry): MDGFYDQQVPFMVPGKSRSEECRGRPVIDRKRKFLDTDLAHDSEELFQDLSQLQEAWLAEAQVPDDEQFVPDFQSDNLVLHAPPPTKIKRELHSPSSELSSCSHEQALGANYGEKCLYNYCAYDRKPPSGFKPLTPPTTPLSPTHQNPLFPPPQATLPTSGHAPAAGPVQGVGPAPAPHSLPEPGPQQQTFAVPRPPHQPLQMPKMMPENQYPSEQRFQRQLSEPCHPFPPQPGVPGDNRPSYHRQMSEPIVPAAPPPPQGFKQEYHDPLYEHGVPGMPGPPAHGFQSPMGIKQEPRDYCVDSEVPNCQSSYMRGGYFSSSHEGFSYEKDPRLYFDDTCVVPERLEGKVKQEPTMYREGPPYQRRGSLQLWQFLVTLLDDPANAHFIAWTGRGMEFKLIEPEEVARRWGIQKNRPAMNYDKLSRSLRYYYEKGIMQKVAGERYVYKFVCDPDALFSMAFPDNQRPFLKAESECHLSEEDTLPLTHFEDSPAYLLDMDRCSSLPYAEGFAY
HSF1, sequence (Q00613 whole entry): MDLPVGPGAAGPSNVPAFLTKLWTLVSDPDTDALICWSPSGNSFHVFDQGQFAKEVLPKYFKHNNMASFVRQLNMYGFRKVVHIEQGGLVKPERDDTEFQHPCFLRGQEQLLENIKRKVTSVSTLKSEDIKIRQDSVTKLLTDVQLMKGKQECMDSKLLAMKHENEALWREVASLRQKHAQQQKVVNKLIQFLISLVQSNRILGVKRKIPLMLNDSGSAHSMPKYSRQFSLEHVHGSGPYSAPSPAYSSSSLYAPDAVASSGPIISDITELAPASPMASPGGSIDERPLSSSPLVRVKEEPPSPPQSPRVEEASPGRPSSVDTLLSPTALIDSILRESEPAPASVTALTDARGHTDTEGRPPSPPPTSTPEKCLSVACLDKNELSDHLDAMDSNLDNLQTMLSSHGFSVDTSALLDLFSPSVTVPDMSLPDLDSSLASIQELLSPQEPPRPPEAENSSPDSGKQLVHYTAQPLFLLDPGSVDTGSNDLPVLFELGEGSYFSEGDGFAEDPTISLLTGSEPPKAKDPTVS
SPIB, sequence (Q01892 whole entry): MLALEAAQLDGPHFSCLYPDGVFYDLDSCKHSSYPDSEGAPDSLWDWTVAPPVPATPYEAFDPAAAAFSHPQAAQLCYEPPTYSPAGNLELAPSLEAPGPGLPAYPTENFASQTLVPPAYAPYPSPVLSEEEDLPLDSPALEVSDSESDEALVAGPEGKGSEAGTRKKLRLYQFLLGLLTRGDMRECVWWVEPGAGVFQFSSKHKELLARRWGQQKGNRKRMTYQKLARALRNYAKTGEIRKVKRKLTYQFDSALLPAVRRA
ELF1, sequence (P32519 whole entry): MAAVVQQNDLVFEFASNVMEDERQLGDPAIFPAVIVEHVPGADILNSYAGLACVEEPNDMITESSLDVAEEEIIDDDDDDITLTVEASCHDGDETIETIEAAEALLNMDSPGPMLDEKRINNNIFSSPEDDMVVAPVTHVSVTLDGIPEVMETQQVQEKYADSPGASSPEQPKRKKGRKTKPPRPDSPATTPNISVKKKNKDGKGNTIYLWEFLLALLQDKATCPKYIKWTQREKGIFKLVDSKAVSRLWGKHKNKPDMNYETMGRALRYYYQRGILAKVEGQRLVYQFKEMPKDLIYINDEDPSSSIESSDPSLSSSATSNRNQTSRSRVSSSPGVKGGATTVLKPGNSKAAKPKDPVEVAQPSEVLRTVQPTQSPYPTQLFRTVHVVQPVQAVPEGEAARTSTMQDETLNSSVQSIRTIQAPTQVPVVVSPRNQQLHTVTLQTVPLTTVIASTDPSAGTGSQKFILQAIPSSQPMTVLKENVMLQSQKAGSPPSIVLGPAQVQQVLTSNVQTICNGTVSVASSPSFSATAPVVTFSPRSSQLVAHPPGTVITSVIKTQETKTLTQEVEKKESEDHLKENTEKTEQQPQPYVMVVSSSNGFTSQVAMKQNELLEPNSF
CRX, sequence (O43186 whole entry): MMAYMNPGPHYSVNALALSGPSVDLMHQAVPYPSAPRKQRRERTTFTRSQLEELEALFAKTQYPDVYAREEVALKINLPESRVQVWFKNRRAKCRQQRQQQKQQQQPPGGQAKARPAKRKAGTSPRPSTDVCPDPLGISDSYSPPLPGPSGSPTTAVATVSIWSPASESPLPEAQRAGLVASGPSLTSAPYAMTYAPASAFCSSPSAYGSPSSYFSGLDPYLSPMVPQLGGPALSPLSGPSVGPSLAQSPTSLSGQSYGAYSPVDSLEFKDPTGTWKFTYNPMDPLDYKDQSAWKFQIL
ELF4, sequence (Q99607 whole entry): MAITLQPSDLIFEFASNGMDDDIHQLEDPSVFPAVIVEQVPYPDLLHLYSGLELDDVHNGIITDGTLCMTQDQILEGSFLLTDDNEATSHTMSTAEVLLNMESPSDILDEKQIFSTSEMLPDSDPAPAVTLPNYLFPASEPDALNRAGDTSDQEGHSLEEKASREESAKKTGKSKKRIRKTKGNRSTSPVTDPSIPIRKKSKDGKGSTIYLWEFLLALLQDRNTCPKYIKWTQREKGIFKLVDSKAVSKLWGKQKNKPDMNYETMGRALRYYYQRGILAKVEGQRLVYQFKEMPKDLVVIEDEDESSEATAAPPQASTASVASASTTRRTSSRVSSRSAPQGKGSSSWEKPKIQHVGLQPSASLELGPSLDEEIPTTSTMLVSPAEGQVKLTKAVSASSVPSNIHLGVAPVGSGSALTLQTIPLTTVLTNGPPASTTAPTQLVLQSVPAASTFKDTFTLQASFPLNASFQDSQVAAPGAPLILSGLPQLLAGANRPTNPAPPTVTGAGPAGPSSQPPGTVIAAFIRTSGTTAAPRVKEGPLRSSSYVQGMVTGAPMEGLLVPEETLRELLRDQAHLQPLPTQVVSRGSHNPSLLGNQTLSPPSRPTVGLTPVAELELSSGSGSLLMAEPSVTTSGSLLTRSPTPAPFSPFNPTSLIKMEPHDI

In the case of AGATGA, the binding signal with FLI1 was 1.06 fold enrichment (6-mer frequency, TF over GST control); with ELK1, 1.13 fold enrichment (6-mer frequency, TF over GST control); with ERG it was 1.11 fold enrichment (6-mer frequency, TF over GST control); in the test with ELF1, 1.14 fold enrichment (6-mer frequency, TF over GST control); in the test with EHF, 1.06 fold enrichment (6-mer frequency, TF over GST control); with SPI1, 1.07 fold enrichment (6-mer frequency, TF over GST control). Also, the binding signal was 1.03 fold enrichment (6-mer frequency, TF over GST control) with SPIB; 1.14 fold enrichment (6-mer frequency, TF over GST control) with ELK3; 1.01 fold enrichment (6-mer frequency, TF over GST control) with FEV; 1.11 fold enrichment (6-mer frequency, TF over GST control) with ETV5; 1.24 fold enrichment (6-mer frequency, TF over GST control) with HSF1; 1.14 fold enrichment (6-mer frequency, TF over GST control) with SPIC. For the same sequence, the binding signal was 1.12 fold enrichment (6-mer frequency, TF over GST control) with ELF4; 1.17 fold enrichment (6-mer frequency, TF over GST control) in the test with ETV2; 1.21 fold enrichment (6-mer frequency, TF over GST control) with CRX; 1.1 fold enrichment (6-mer frequency, TF over GST control) in the test with ETV1.
With ACGATC, the binding signal was 1.05 fold enrichment (6-mer frequency, TF over GST control) with FLI1; 1.17 fold enrichment (6-mer frequency, TF over GST control) with GABPA; 1.03 fold enrichment (6-mer frequency, TF over GST control) with ERG; 1.09 fold enrichment (6-mer frequency, TF over GST control) with ELF1; 1.08 fold enrichment (6-mer frequency, TF over GST control) in the test with SPIB; 1.1 fold enrichment (6-mer frequency, TF over GST control) with ELK3. Further, the binding signal was 1.07 fold enrichment (6-mer frequency, TF over GST control) with FEV; 1.06 fold enrichment (6-mer frequency, TF over GST control) with ETV5; 1.15 fold enrichment (6-mer frequency, TF over GST control) with HSF1; 1.02 fold enrichment (6-mer frequency, TF over GST control) with SPIC; 1.08 fold enrichment (6-mer frequency, TF over GST control) with ELF4; 1.09 fold enrichment (6-mer frequency, TF over GST control) with ETV2. In addition, the binding signal with ELF3 is 1.04 fold enrichment (6-mer frequency, TF over GST control); with CRX it was 1.14 fold enrichment (6-mer frequency, TF over GST control); in the test with ETV1 it was 1.05 fold enrichment (6-mer frequency, TF over GST control).
